Experimental data: PubChem BioAssay (EPA / NIEHS)
The source made the active and inactive calls. The calls were made as follows: active = hit-call score of the fitted dose curve at least 0.9, where 1 is the maximum; inactive = score below 0.9.

Biological target: X-box-binding protein 1 (Homo sapiens) (UniProt P17861)
Assay: ATG_Xbp1_CIS: Attagene CIS-FACTORIAL HepG2 Assay for human X-box Binding Protein 1 (XBP1) (AID 2282972)
Details: HepG2 XBP1 cis-element reporter, Attagene multiplex; actives raise or lower the signal
Method: ATG_CIS is a cell-based, multiplexed-readout assay that uses HepG2, a human liver cell line, with measurements taken at 24 hours after chemical dosing in a 24-well plate.ATG_Xbp1_CIS is one of 52 assay component(s) measured or calculated from the ATG_CIS assay. It is designed to make measurements of mRNA induction, a form of inducible reporter, as detected with fluorescence intensity signals by Reverse transcription polymerase chain reaction (RT-PCR) and Capillary electrophoresis technology.Data from the assay component ATG_Xbp1_CIS was analyzed into 1 assay endpoint. This assay endpoint, ATG_Xbp1_CIS, was analyzed with bidirectional fitting relative to DMSO as the negative control and baseline of activity. Using a type of inducible reporter, measures of mRNA for gain or loss-of-signal activity can be used to understand the reporter gene at the transcription factor-level as they relate to the gene XBP1. Furthermore, this assay endpoint can be referred to as a primary readout, because this assay has produced multiple assay endpoints where this one serves a reporter gene function. To generalize the intended target to other relatable targets, this assay endpoint is annotated to the dna binding intended target family, where the subfamily is basic leucine zipper.
Human liver HepG2 cells are transiently transfected with multiple reporter transcription units (MRTUs) in 6-well plates using FuGene 6 reagent (Roche; 3 ml FuGene/1 mg DNA). The MRTU constructs are regulated by a cis-regulating element (promoter). […] A major difference between the CIS and TRANS system is that in CIS activities of endogenous TFs are measured, whereas the TRANS assay evaluates changes in activities of exogenous, chimeric NR-Gal4 proteins. […] At the end of 24 hour incubation, total RNA was isolated using TriZol reagent (Invitrogen). The isolated RNA is then reverse-transcribed using oligo(dT) primer and Mo-MLV reverse transcriptase (Invitrogen) with DNAse I (Ambion) treatment for 30 min. The one-tenth of the produced cDNA was amplified by PCR using Taq DNA polymerase (Invitrogen) and two reporter sequence-specific primers. The PCR products were fluorescently labeled by primer extension with 6-arboxyfluorescein (6-FAM) 5'-labeled reporter sequence-specific primer (2 min at 95 C, 20 s at 68 C and 10 min at 72 C) and these products were digested with 5U of HpaI (New England Biolabs) for 2h at 37 C. The fragments were purified using Qiaquick PCR columns (Qiagen), analyzed on an ABI 3130xL genetic analyzer (Applied Biosystems) with peak positions identified by using a set of X-rhodamine (ROX)-labeled MapMarker1000 molecular weight standards (BioVentures). The raw capillary electrophoresis data was processed using Attagraph software (Attagene).

Chain of X-box-binding protein 1 (Homo sapiens) (P17861 whole entry, looked up): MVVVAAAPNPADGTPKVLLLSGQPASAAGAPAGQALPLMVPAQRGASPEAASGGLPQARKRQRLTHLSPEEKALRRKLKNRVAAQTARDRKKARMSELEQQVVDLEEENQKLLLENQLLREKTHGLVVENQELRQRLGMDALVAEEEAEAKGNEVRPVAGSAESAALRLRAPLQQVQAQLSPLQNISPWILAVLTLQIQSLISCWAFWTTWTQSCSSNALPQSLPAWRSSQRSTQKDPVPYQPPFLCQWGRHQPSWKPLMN

Compound	outcome	AC50
Nc1nc(N)c2nc(CNc3ccc(C(=O)N[C@@H](CCC(=O)O)C(=O)O)cc3)cnc2n1	inactive	–
CCCCCCCCCCCC(=O)OC	inactive	–
Oc1ccc2c(c1)OC[C@@H](N1CCC(O)(c3ccc(F)cc3)CC1)[C@H]2O	inactive	–
O=C(O)CCCCC(=O)O	inactive	–
CN1CCCC1=O	inactive	–
CCOC(=O)C(C)(C)Oc1ccc(Cl)cc1	inactive	–
Cc1cccc(C)c1O	inactive	–
COc1ccc(C)cc1N	inactive	–
CCCCCCCCCCCCCCCCCC(=O)O	inactive	–
O=C(O)Cc1ccccc1Nc1c(Cl)cccc1Cl	inactive	–
C[C@]12C=CC(=O)C=C1CC[C@@H]1[C@@H]2C(=O)C[C@@]2(C)[C@H]1CC[C@]2(O)C(=O)CO	inactive	–
CC(=O)Oc1ccccc1C(=O)O	inactive	–
CN[C@H]1CC[C@@H](c2ccc(Cl)c(Cl)c2)c2ccc(S(N)(=O)=O)cc21	inactive	–
CC1=C(/C=C/C(C)=C/C=C/C(C)=C/CO)C(C)(C)CCC1	inactive	–
Cc1cccc(Nc2cc(Cl)nc(SCC(=O)O)n2)c1C	inactive	–
Clc1cc(Cl)c(Cl)cc1Cl	inactive	–
COc1cc(C=O)ccc1O	inactive	–
C=CCc1ccc(O)c(OC)c1	inactive	–
CCCCN(CCCC)CCCC	inactive	–
CCCCCC(=O)O	inactive	–

Compound	outcome	AC50
Nc1ccc(S(=O)(=O)c2ccc(N)cc2)cc1	inactive	–
COc1cccc2c1C(=O)c1c(O)c3c(c(O)c1C2=O)C[C@@](O)(C(=O)CO)C[C@@H]3O[C@H]1C[C@H](N)[C@H](O)[C@H](C)O1	–	0.0821 µM (active)
Cc1ccc(C)c(O)c1C	inactive	–
NS(=O)(=O)c1cc2c(cc1Cl)NCNS2(=O)=O	inactive	–
CC1(C)NC(=O)NC1=O	inactive	–
COc1cc(/C=C/C(=O)CC(=O)/C=C/c2ccc(O)c(OC)c2)ccc1O	–	33.4 µM (active)
C1CCC(SSC2CCCCC2)CC1	inactive	–
NC(=O)Cn1c(=O)cc(CCN2CCN(c3nccc4sccc34)CC2)c2ccc(F)cc21	inactive	–
COc1ccc(S(=O)(=O)N2C(=O)[C@@](c3ccccc3OC)(N3C[C@H](O)C[C@H]3C(=O)N(C)C)c3cc(Cl)ccc32)c(OC)c1	–	69.5 µM (active)
CC(=O)OCCOCCOCCOC(C)=O	inactive	–
CNC(=O)[C@H]1O[C@@H](n2cnc3c(NCc4cc(Cl)ccc4OCc4cc(C)no4)ncnc32)[C@H](O)[C@@H]1N	inactive	–
CCCCc1ccc2c(n1)[C@@H](c1ccc(OC)cc1C[C@H](C)C(=O)O)[C@H](C(=O)O)[C@H]2c1ccc2c(c1)OCO2	inactive	–
Cc1ccc(C(C)C)c(O)c1	inactive	–
CC(C)c1ccc(C(=O)N=C(N)N)cc1S(C)(=O)=O	inactive	–
Cc1c(C(=O)O)c(O)cc2c1C(=O)c1c(O)c([C@@H]3O[C@H](CO)[C@@H](O)[C@H](O)[C@H]3O)c(O)c(O)c1C2=O	inactive	–
Cc1nc(C)nc(N2C[C@@H](C)N(c3ccnc([C@@H](C)O)n3)[C@@H](C)C2)n1	inactive	–
CC(C)(C)c1cc(O)c(C(C)(C)C)cc1O	–	37.6 µM (active)
O=c1[nH]cc(F)c(=O)[nH]1	inactive	–
CCCCCCCCCCC	inactive	–
CCNc1cccc(C)c1	inactive	–
